These results are taken from PubChem BioAssay (NCI).

Test systems include DU-145 prostate; K-562 leukemia; MALME-3M melanoma; MDA-MB-231 breast; RXF 393 renal; SF-268 CNS; SF-295 CNS; SF-539 CNS; UACC-257 melanoma; M14 melanoma; HCT-15 colon; HT29 colon; SNB-75 CNS; SNB-19 CNS; U251 CNS; PC-3 prostate; SK-MEL-5 melanoma; UACC-62 melanoma; LOX IMVI melanoma; SK-MEL-28 melanoma.
Common to all, as to assay: NCI-60 one-dose screen, 48 h (100 = growth as untreated, 0 = no growth, -100 = all killed)
Common to all, as to conditions: 10 µM unless noted

Structures are written as SMILES. About 83,000 compounds went through this panel and 20% of them were active in at least one assay; those are over-represented in the sample as a whole.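 Assay: single dose, 48 h. Readout: percent growth (0 = no net growth; negative = cell death). Active: <10.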 A number with no mark means an inactive call. The source made the active and inactive calls.

Consider `CCCCNC(=O)Oc1ccc(/C(=C(/CC)Cc2ccccc2)c2ccc(OCCN3CCCCCC3)cc2)cc1`, for which the growth was 49.9% with DU-145 prostate; -24.8% (active) in the assay with K-562 leukemia; -58.3% (active) in the assay with MALME-3M melanoma; 43.3% in the assay on MDA-MB-231 breast; 16.7% in the assay with RXF 393 renal; 61% in the assay on SF-268 CNS. Moreover, the growth in the assay with SF-295 CNS is 91.9%; in the assay with SF-539 CNS, -30.2% (active); with UACC-257 melanoma it was 34.3%; with M14 melanoma, -19.3% (active); in the assay on HCT-15 colon, -29.9% (active); with HT29 colon, -21% (active). Moreover, the growth was 61.2% with SNB-75 CNS; 45.2% in the assay on SNB-19 CNS; 25.7% in the assay on U251 CNS; 39.8% in the assay on PC-3 prostate; 13.1% with SK-MEL-5 melanoma; 24% in the assay on UACC-62 melanoma. Also, the growth in the assay with LOX IMVI melanoma is -93.6% (active); with SK-MEL-28 melanoma it was -6.15% (active).
Take `OCCCC1CCN(C(Cc2ccccc2)c2ccccc2)CC1` (stereo not given): the growth was 103% with DU-145 prostate; 113% in the assay with K-562 leukemia; 93.8% in the assay with MALME-3M melanoma; 97.8% with MDA-MB-231 breast; 111% in the assay with RXF 393 renal; 90.6% in the assay on SF-268 CNS. Also, the growth with SF-295 CNS is 98.7%; with SF-539 CNS, 85.6%; in the assay on UACC-257 melanoma, 96.4%; in the assay on M14 melanoma, 88.8%; in the assay on HCT-15 colon, 100%; in the assay on HT29 colon, 76.5%. In addition, the growth in the assay with SNB-75 CNS is 84.2%; in the assay with SNB-19 CNS, 101%; with U251 CNS, 93.2%; with PC-3 prostate, 70.8%; with SK-MEL-5 melanoma it was 101%; with UACC-62 melanoma, 97.7%. Besides, the figures for the growth with LOX IMVI melanoma and in the assay with SK-MEL-28 melanoma were 93.2% and 64.8%, respectively.
For `CCN1CC(=O)N(/N=C2\C(=O)Nc3ccccc32)C1=S`, the growth with DU-145 prostate is 112%; in the assay with K-562 leukemia, 106%; with MALME-3M melanoma, 91%; in the assay with MDA-MB-231 breast, 88.5%; in the assay with RXF 393 renal, 76.5%; in the assay on SF-268 CNS, 103%. In addition, the growth with SF-295 CNS was 96.6%; in the assay on SF-539 CNS it was 94.1%; in the assay with UACC-257 melanoma, 103%; with M14 melanoma, 86%; in the assay with HCT-15 colon, 95.1%; in the assay on HT29 colon it was 102%. In addition, the growth was 80.3% with SNB-75 CNS; 91.9% in the assay on SNB-19 CNS; 99.2% in the assay on U251 CNS; 92% with PC-3 prostate; 79.4% with SK-MEL-5 melanoma; 76.4% in the assay on UACC-62 melanoma. Further, the growth with LOX IMVI melanoma was 86.5%; with SK-MEL-28 melanoma, 111%.
For the molecule `CC1(C)CC[C@]2(C(=O)O)CC[C@]3(C)C(=CC[C@@H]4[C@@]5(C)C/C(=C/O)C(=O)C(C)(C)[C@@H]5CC[C@]43C)[C@@H]2C1`, the growth in the assay on DU-145 prostate was 85.2%; in the assay with K-562 leukemia it was 32.2%; with MALME-3M melanoma, 89.9%; with MDA-MB-231 breast, 111%; with RXF 393 renal, 93.7%; in the assay on SF-268 CNS, 57.2%. Also, the growth in the assay on SF-295 CNS was 79.9%; in the assay on SF-539 CNS, 29.2%; in the assay with UACC-257 melanoma, 91.6%; in the assay with M14 melanoma it was 79.1%; with HCT-15 colon, 24.4%; with HT29 colon, 26.6%. In addition, the growth in the assay on SNB-75 CNS is 95.4%; in the assay with SNB-19 CNS, 60.1%; in the assay with U251 CNS, 28.3%; with PC-3 prostate, 31.4%; in the assay with SK-MEL-5 melanoma, 67.8%; with UACC-62 melanoma, 61.6%. For the same molecule, the growth was 27.4% with LOX IMVI melanoma and 52.2% in the assay on SK-MEL-28 melanoma.
In the case of `Cc1nc(N2CCOCC2)sc1S(N)(=O)=O`, the growth was 105% in the assay with DU-145 prostate; 110% in the assay with K-562 leukemia; 96% with MALME-3M melanoma; 101% with MDA-MB-231 breast; 103% in the assay on RXF 393 renal; 94% in the assay with SF-268 CNS. Further, the growth is 94.1% with SF-295 CNS; 98% with SF-539 CNS; 97.4% with UACC-257 melanoma; 103% in the assay with M14 melanoma; 105% in the assay on HCT-15 colon; 102% in the assay with HT29 colon. Further, the growth with SNB-75 CNS was -0.593% (active); in the assay with SNB-19 CNS, 102%; in the assay with U251 CNS it was 92.9%; with PC-3 prostate, 92.3%; with SK-MEL-5 melanoma, 100%; with UACC-62 melanoma, 94%. The growth with LOX IMVI melanoma is 95.8%; with SK-MEL-28 melanoma it was 104%.
For the molecule `C/C(Nc1ccc(Cl)c(Cl)c1)=C1\CCOC1=O`, the growth was 106% in the assay with DU-145 prostate; 86.8% with K-562 leukemia; 109% in the assay on MALME-3M melanoma; 95% with MDA-MB-231 breast; 92.2% in the assay on RXF 393 renal; 106% in the assay on SF-268 CNS. Also, the growth is 86.7% with SF-295 CNS; 98.5% in the assay with SF-539 CNS; 98.3% with UACC-257 melanoma; 81.3% with M14 melanoma; 84% in the assay with HCT-15 colon; 84.8% in the assay on HT29 colon. The growth in the assay on SNB-75 CNS was 78.6%; in the assay with SNB-19 CNS, 106%; with U251 CNS, 91%; with PC-3 prostate, 86.8%; in the assay on SK-MEL-5 melanoma, 101%; in the assay with UACC-62 melanoma, 71.2%. Also, the growth is 67.6% with LOX IMVI melanoma and 111% in the assay with SK-MEL-28 melanoma.
For `Cn1cccc1C(=O)C1C(c2cccc([N+](=O)[O-])c2)C2C3CCCCC3CN2C12C(=O)Nc1ccc(Cl)cc12` (stereo not given), the growth in the assay on DU-145 prostate is 38.7%; in the assay on K-562 leukemia, 33.4%; in the assay on MALME-3M melanoma, 68.1%; with MDA-MB-231 breast it was 55.6%; in the assay on RXF 393 renal, -16.8% (active); in the assay with SF-268 CNS, 52.3%. Also, the growth in the assay with SF-295 CNS was 82.3%; in the assay with SF-539 CNS, 77.2%; in the assay with UACC-257 melanoma, 70.7%; in the assay with M14 melanoma, 52.4%; in the assay on HCT-15 colon it was 41.7%; in the assay on HT29 colon it was 41.9%. In addition, the growth in the assay on SNB-75 CNS was 37.4%; in the assay on SNB-19 CNS it was 53.2%; in the assay with U251 CNS it was 53.8%; with PC-3 prostate, 35.2%; in the assay on SK-MEL-5 melanoma, 64.5%; in the assay with UACC-62 melanoma, 60.1%. Further, the values for the growth in the assay with LOX IMVI melanoma and with SK-MEL-28 melanoma were 37.3% and 83.2%, respectively.
With `O=C1Nc2ccc(Br)cc2/C1=N/c1n[nH]c(=S)s1`, the growth in the assay on DU-145 prostate was 106%; with K-562 leukemia, 90.8%; with MALME-3M melanoma, 107%; in the assay with MDA-MB-231 breast it was 105%; in the assay with RXF 393 renal it was 109%; in the assay with SF-268 CNS, 91.5%. Besides, the growth was 101% in the assay with SF-295 CNS; 99.7% in the assay with SF-539 CNS; 99.6% in the assay with UACC-257 melanoma; 99.8% in the assay on M14 melanoma; 99.1% with HCT-15 colon; 104% in the assay on HT29 colon. Besides, the growth in the assay on SNB-75 CNS is 74.5%; in the assay on SNB-19 CNS, 101%; with U251 CNS, 96.2%; in the assay on PC-3 prostate, 95%; with SK-MEL-5 melanoma, 97.6%; in the assay on UACC-62 melanoma, 93.2%. Moreover, the growth in the assay on LOX IMVI melanoma is 90.3%; in the assay with SK-MEL-28 melanoma, 114%.
